# Screening results from PubChem.
# SSB-PriA inh: blocks PriA binding to SSB C-terminal tail; inhibition, % at 33 µM; AlphaScreen SSBct-PriA binding, biotinylated peptide; hit rate 0.6% among 430,000; in the data active means inhibition mostly above about 37%, no sharp cut-off; inactive means mostly below about 20%;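 further: plate controls were negative control peptide for no effect and reference peptide for full effect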
# SARS 3CLpro inh-1: SARS-CoV 3CLpro protease inhibition | recombinant SARS-CoV 3CLpro, quenched FRET peptide cleavage | hit rate 0.14% among 290,000 | AID 1706 | inhibition, % at 6 µM; in the data active means inhibition above about 12%
# PrP 5UTR inh: suppresses PrP 5' UTR mRNA reporter expression | cell-based PrP 5' UTR mRNA reporter, plate reader | inhibition, % (no concentration beside the values) | hit rate 0.35% among 340,000 | AID 488862; in the data active means inhibition above about 52%; further: 0 = median of the neutral control wells
# BJeLR lethal: BJeLR cell viability loss; hit rate 0.17% among 300,000; BJeLR (HRASV12) viability, CellTiter-Glo ATP luminescence, 48 h; inhibition, % (test concentration not listed); in the data active means inhibition above about 50%
# PrPC surface inh: cell surface PrPC inhibition, primary TR-FRET screen | P04156 | TR-FRET read-out | inhibition, % at 13.8 µM | hit rate 0.43% among 370,000 | AID 720596; in the data active means inhibition above about 24%; further: 0% = median of the test wells and 100% = reference compound wells
# SARS 3CLpro inh-2: SARS 3CLpro inhibition, confirmation assay | shares compounds with SARS 3CLpro inh-1 | QFRET protease activity assay | inhibition, % at 6 µM | hit rate 36% among 380 | AID 1879; in the data active means inhibition above about 13%
# An asterisk follows results filed as active; . = no result shown. Most compounds without a hit are left out; they make up all but 1.2% or so of the library.
SMILES,SSB-PriA inh,SARS 3CLpro inh-1,PrP 5UTR inh,BJeLR lethal,PrPC surface inh,SARS 3CLpro inh-2
Cc1c(C(=O)N2CC(C)OC(C)C2)[nH]c2ccc(Br)cc12 (stereo not given),11.5,-1.8,-24.6,-0.8,27.6*,.
N#Cc1ccc(CSc2nnc(NC(=O)c3ccc4ncsc4c3)s2)cc1,-16.1,13.3*,-54.9,-5.8,8.3,43.3*
O=C(NCC1(N2CCCCC2)CCCCC1)c1ccc(NS(=O)(=O)c2ccccc2)cc1,-7.8,.,-15.9,-0.8,-8.4,.
O=[N+]([O-])c1cc(Cl)ccc1N1CCN(c2ccccc2O)CC1,32.2,-0.6,-12.5,6.0,-6.7,.
CC(=O)c1c(OC(=O)c2ccco2)c2ccccc2n1C,-2.0,12.8*,-14.1,2.2,-3.8,15.6*
O=C1CC(c2nc(-c3cccs3)no2)CN1Cc1ccc(F)cc1 (stereo not given),-17.0,.,.,.,.,.
Cc1cc(C(=O)Nc2ccc(N3CCCC3=O)c(C)c2)no1,-4.0,.,.,.,.,.
Cc1cc(C(=O)c2ccccc2)c(NC(=O)CCl)s1,3.8,75.8*,-10.4,4.2,-10.9,81.3*
N/C(=N\S(=O)(=O)c1cc(C(F)(F)F)cc(C(F)(F)F)c1)c1ccc(Cl)cc1,.,14.2*,-6.4,-13.4,10.4,5.9
O=C(Oc1ccc(Cl)c2cccnc12)c1ccc(F)cc1,-12.0,.,.,.,.,.
O=S(=O)(Nc1cc(F)ccc1F)c1cccc2nonc12,-12.4,12.9*,-17.8,-9.5,-6.0,-5.6
COc1ncccc1C(=O)N1CCC(c2nnc(-c3ccco3)o2)CC1,-18.0,.,.,.,.,.
FC(F)(F)c1nc2ccccc2n2c(-c3ccc(Cl)cc3Cl)nnc12,-10.5,-8.5,-10.7,4.5,-10.7,.
CN(C)c1ccc(CCCN)cc1,30.0,.,.,.,.,.
CCc1ccc(S(=O)(=O)/N=C2\C=C(Nc3ccc(C(=O)O)cc3)C(=O)c3ccccc32)cc1,.,16.8*,-10.3,9.2,-13.7,10.7
CCc1ccc2ncc(C#N)c(Nc3cccc(SC)c3)c2c1,-25.0,.,.,.,.,.
Cc1cc(C)c(N(C(=O)Cn2nnc3ccccc32)C(C(=O)NC(C)(C)C)c2ccsc2)c(C)c1 (stereo not given),6.1,43.3*,-19.9,-4.2,-1.5,69.2*
O=C(NCC(c1cccs1)N1CCc2ccccc21)c1ccccc1[N+](=O)[O-] (stereo not given),46.0*,.,.,.,.,.
COc1cc2c(c(OC)c1OC)-c1ccc(O)cc1[C@@H](NC(C)=O)CC2,-2.6,.,68.0*,31.8,9.5,.
CC(=NNC(=O)c1ccc(Cl)cc1)c1cccc(NC(=O)c2cccnc2)c1,2.1,.,.,.,.,.
O=C(Nc1nnc(SCc2c(Cl)cccc2Cl)s1)c1ccc2ncsc2c1,.,-1.0,.,-4.2,.,.
C/C(Cn1nnc([N+](=O)[O-])n1)=N\NC(=O)c1ccc(Cl)c(Cl)c1,.,13.7*,-19.9,-1.5,-21.1,0.0
O=C(c1cc(=O)[nH]c2ccccc12)N1CCN(c2cccc(C(F)(F)F)c2)CC1,0.3,45.9*,-23.7,-1.6,13.7,44.3*
Cn1nc(N2CCC[C@H](C(=O)Nc3ccc4c(c3)Cc3ccccc3-4)C2)ccc1=O,-7.0,.,.,.,.,.
N#CC1(c2cccs2)CCOCC1,-11.0,.,.,.,.,.
SMILES,SSB-PriA inh,SARS 3CLpro inh-1,PrP 5UTR inh,BJeLR lethal,PrPC surface inh,SARS 3CLpro inh-2
CC1CCN(c2ccc3nnc(CCC(=O)NCCCOC(C)C)n3n2)CC1,-8.6,15.6*,-9.3,0.2,4.2,-0.6
N#Cc1nccnc1N1CCC(CNC(=O)c2ccc(OC(F)(F)F)cc2)CC1,-7.0,.,.,.,.,.
CC(=O)NC1C(=O)N(CCN2CCOCC2)c2ccc(Br)cc21 (stereo not given),-2.7,13.8*,-21.4,-1.4,5.7,47.0*
COc1cc(N=Nc2ccccc2C(=O)O)ccc1O,-6.6,3.9,-11.0,-8.6,-15.9,.
Cc1cccc(NC(=S)NN2CCOCC2)c1C,-13.5,13.2*,-4.6,-20.5,7.1,-0.3
Cc1ccc(-c2nn(-c3ccccc3)cc2NC(=O)CCl)cc1,4.3,14.0*,-12.5,-2.7,-9.9,12.6*
COc1cc2c(cc1OC)C(c1cc(Br)ccc1F)N(C(=O)CCl)CC2 (stereo not given),-3.4,21.9*,-27.5,57.9*,7.5,34.0*
OC[C@@H]1[C@@H](c2ccccc2)C(c2cccc(Cl)c2)=NN1c1ccccc1,-6.5,.,-4.6,.,10.8,.
O=C(CCl)Nc1ccccc1C(=O)c1ccccc1,-12.2,12.6*,2.9,-0.8,-4.2,9.3
Cc1cc(C(=O)NCc2ccco2)no1,0.1,-2.9,-18.8,-7.6,-0.2,.
